According to PubChem BioAssay AID1159580 (chemical genetic matrix, 2015):
In all, about 5,500 compounds went through this assay and about 2,000 (36%) were called active. Not shown: some 18% with an inconclusive outcome. No stated cut-off is given here; in the data, active means normalized growth mostly below about 0.91 (no sharp cut-off); inconclusive means no clear call, values can overlap the other calls; inactive means mostly above about 0.92. The list shows a part of the results.

Assay: chemical genetic growth profiling, strain panel (AID 1159580);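 further: tested at 20 µM; growth read once vehicle control cultures reached saturation at 30 °C; 1 = growth at the plate median or of vehicle wells; lower values mean less growth of the strain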
Conditions: growth OD

Measured: normalized growth

Oc1cc(O)c2c(c1)O[C@H](c1cc(O)c(O)c(O)c1)[C@H](O)C2
inactive: S. cerevisiae deletion strains, locus YJR043C, strain POL32, hits give low values 1.05 | S. cerevisiae deletion strains, locus YJR066W, strain TOR1, hits give low values 0.918 | S. cerevisiae deletion strains, locus YKL009W, strain mrt4, hits give low values 0.976 | S. cerevisiae deletion strains, locus YKL068W, hits give low values 1 | S. cerevisiae deletion strains, locus YKL085W, strain MDH1 (second series), hits give low values 1 | S. cerevisiae deletion strains, locus YKL085W, strain MDH1, hits give low values 1 | S. cerevisiae deletion strains, locus YKL160W, strain elf1, hits give low values 1.01 | S. cerevisiae deletion strains, locus YKR001C, strain vps1, hits give low values 0.973 | S. cerevisiae deletion strains, locus YKR026C, strain gcn3, hits give low values 1.02 | S. cerevisiae deletion strains, locus YKR091W, strain srl3, hits give low values 1.02 | S. cerevisiae deletion strains, locus YLL001W, strain dnm1, hits give low values 1.03 | S. cerevisiae deletion strains, locus YLL026W, hits give low values 1.02 | S. cerevisiae deletion strains, locus YLL041C, strain sdh2, hits give low values 1.02 | S. cerevisiae deletion strains, locus YLR027C, strain aat2, hits give low values 1 | S. cerevisiae deletion strains, locus YLR039C, strain RIC1, hits give low values 1.05 | S. cerevisiae deletion strains, locus YLR058C, strain SHM2, hits give low values 0.98 | S. cerevisiae deletion strains, locus YLR102C, strain apc9, hits give low values 0.976 | S. cerevisiae deletion strains, locus YLR113W, strain HOG1, hits give low values 0.977 | S. cerevisiae deletion strains, locus YLR221C, strain rsa3, hits give low values 1.01 | S. cerevisiae deletion strains, locus YLR258W, strain gsy2, hits give low values 1.01 | S. cerevisiae deletion strains, locus YLR262C, strain YPT6 (second series), hits give low values 1.03 | S. cerevisiae deletion strains, locus YLR262C, strain YPT6, hits give low values 1.06 | S. cerevisiae deletion strains, locus YLR268W, strain sec22, hits give low values 0.98 | S. cerevisiae deletion strains, locus YLR320W, strain mms22, hits give low values 1.04 | S. cerevisiae deletion strains, locus YLR330W, strain CHS5, hits give low values 1.01 | S. cerevisiae deletion strains, locus YLR342W, strain FKS1 (second series), hits give low values 0.996 | S. cerevisiae deletion strains, locus YLR342W, strain FKS1, hits give low values 1.01 | S. cerevisiae deletion strains, locus YLR357W, strain rsc2, hits give low values 0.986 | S. cerevisiae deletion strains, locus YLR370C, strain arc18, hits give low values 1.01 | S. cerevisiae deletion strains, locus YLR371W, strain rom2, hits give low values 0.981 | S. cerevisiae deletion strains, locus YLR384C, strain iki3, hits give low values 1.03 | S. cerevisiae deletion strains, locus YLR418C, strain cdc73, hits give low values 1.01 | S. cerevisiae deletion strains, locus YML016C, strain PPZ1, hits give low values 0.981 | S. cerevisiae deletion strains, locus YML032C, strain rad52, hits give low values 1.03 | S. cerevisiae deletion strains, locus YML120C, strain ndi1, hits give low values 1.04 | S. cerevisiae deletion strains, locus YML124C, strain tub3, hits give low values 0.999 | S. cerevisiae deletion strains, locus YMR058W, strain fet3, hits give low values 0.945 | S. cerevisiae deletion strains, locus YMR078C, strain ctf18, hits give low values 1 | S. cerevisiae deletion strains, locus YMR125W, strain sto1, hits give low values 1.02 | S. cerevisiae deletion strains, locus YMR129W, hits give low values 1.02 | S. cerevisiae deletion strains, locus YMR205C, strain PFK2, hits give low values 1.06 | S. cerevisiae deletion strains, locus YMR223W, strain ubp8, hits give low values 0.991 | S. cerevisiae deletion strains, locus YMR231W, strain pep5, hits give low values 0.987 | S. cerevisiae deletion strains, locus YMR307W, strain GAS1, hits give low values 1.07 | S. cerevisiae deletion strains, locus YNL067W, strain RPL9B, hits give low values 0.984 | S. cerevisiae deletion strains, locus YNL071W, strain lat1, hits give low values 1.03 | S. cerevisiae deletion strains, locus YNL153C, strain GIM3, hits give low values 0.957 | S. cerevisiae deletion strains, locus YNL183C, strain NPR1, hits give low values 0.951 | S. cerevisiae deletion strains, locus YNL209W, strain ssb2, hits give low values 1 | S. cerevisiae deletion strains, locus YNL233W, strain BNI4, hits give low values 0.987 | S. cerevisiae deletion strains, locus YNL248C, strain rpa49, hits give low values 1.03 | S. cerevisiae deletion strains, locus YNL250W, strain rad50, hits give low values 0.986 | S. cerevisiae deletion strains, locus YNL271C, strain bni1, hits give low values 0.988 | S. cerevisiae deletion strains, locus YNL298W, strain CLA4, hits give low values 0.969 | S. cerevisiae deletion strains, locus YNL307C, strain MCK1, hits give low values 0.981 | S. cerevisiae deletion strains, locus YNL322C, strain KRE1 (second series), hits give low values 1.02 | S. cerevisiae deletion strains, locus YNR049C, strain mso1, hits give low values 1.02 | S. cerevisiae deletion strains, locus YNR052C, strain pop2, hits give low values 0.994 | S. cerevisiae deletion strains, locus YOL012C, strain htz1 1.18 | S. cerevisiae deletion strains, locus YOL147C, strain pex11, hits give low values 0.988 | S. cerevisiae deletion strains, locus YOR001W, strain rrp6, hits give low values 1.03 | S. cerevisiae deletion strains, locus YOR061W, strain CKA2, hits give low values 0.99 | S. cerevisiae deletion strains, locus YOR069W, strain VPS5, hits give low values 0.99 | S. cerevisiae deletion strains, locus YOR070C, strain gyp1, hits give low values 1 | S. cerevisiae deletion strains, locus YOR080W, strain dia2, hits give low values 1.02 | S. cerevisiae deletion strains, locus YOR083W, strain WHI5, hits give low values 1.01 | S. cerevisiae deletion strains, locus YOR106W, strain vam3, hits give low values 0.999 | S. cerevisiae deletion strains, locus YOR136W, strain idh2, hits give low values 0.976 | S. cerevisiae deletion strains, locus YOR144C, strain elg1, hits give low values 1 | S. cerevisiae deletion strains, locus YOR184W, strain ser1, hits give low values 1.02 | S. cerevisiae deletion strains, locus YOR231W, strain MKK1, hits give low values 0.983 | S. cerevisiae deletion strains, locus YOR265W, strain rbl2, hits give low values 1.02 | S. cerevisiae deletion strains, locus YOR270C, strain vph1, hits give low values 1.1 | S. cerevisiae deletion strains, locus YOR290C, strain snf2, hits give low values 1.02 | S. cerevisiae deletion strains, locus YOR316C, strain cot1, hits give low values 0.98 | S. cerevisiae deletion strains, locus YPL051W, strain arl3, hits give low values 1 | S. cerevisiae deletion strains, locus YPL055C, strain LGE1, hits give low values 1.01 | S. cerevisiae deletion strains, locus YPL078C, strain atp4, hits give low values 1.05 | S. cerevisiae deletion strains, locus YPL106C, strain sse1, hits give low values 0.99 | S. cerevisiae deletion strains, locus YPL240C, strain hsp82, hits give low values 1.02 | S. cerevisiae deletion strains, locus YPL256C, strain CLN2, hits give low values 0.983 | S. cerevisiae deletion strains, locus YPR119W, strain clb2, hits give low values 0.992 | S. cerevisiae deletion strains, locus YPR141C, strain kar3, hits give low values 0.978 | S. cerevisiae deletion strains, locus YPR163C, strain tif3, hits give low values 0.988 | S. cerevisiae deletion strains, locus YPR167C, strain met16, hits give low values 1 | S. cerevisiae deletion strains, strain wtn01, hits give low values 0.975 | S. cerevisiae strains, strain wild type, hits give low values 1
